# Experimental data as given in PubChem BioAssay AID1259373 (The Scripps Research Institute Molecular Screening Center, 2018).
# This is one part of the list. Unmarked numbers belong to inactive results. The rule behind the calls is not given here.
# Assay: signal-interfering artefacts in bead proximity readout – biochemical, AlphaScreen, HTS, counter-screen, dose response (AID 1259373)
# Conditions: AlphaScreen optical interference counterscreen, cell-free
structure (smiles),measurement,value
CCOC(=O)C1C2NC(=S)N(CC)C1(C)Oc1ccc(Cl)cc12 (stereo unspecified),IC50,> 8.6 µM
